Experimental data taken from PubChem BioAssay (EPA / NIEHS).
Results filed as inconclusive are left out. Calls of active or inactive are those of the source. Rule for the calls: active = hit-call score of the fitted dose curve at least 0.9, where 1 is the maximum; inconclusive = response in the unintended direction; inactive = score below 0.9.

target: Peroxisome proliferator-activated receptor gamma (Homo sapiens) (UniProt P37231); test: OT_PPARg_PPARgSRC1_0480: Odyssey Thera (OT) 8-hour Protein-Complementation Assay for Peroxisome Proliferator-activated Receptor Gamma / SRC-1 Co-activator (AID 2283387);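 note: nuclear to cytoplasmic split Venus YFP fluorescence ratio reporting PPARg SRC-1 interaction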
Procedure, shortened: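 Split-YFP (IFP1/IFP2) PPARg/SRC-1 reporter, HEK293T, 37 °C, 5% CO2; 8 h compound; formaldehyde fix + Draq5; high-content imaging, N/C ratio, ≥350 cells/image, positive direction vs DMSO.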

Peroxisome proliferator-activated receptor gamma (Homo sapiens), sequence (P37231 whole entry, looked up, the tested form may be a part): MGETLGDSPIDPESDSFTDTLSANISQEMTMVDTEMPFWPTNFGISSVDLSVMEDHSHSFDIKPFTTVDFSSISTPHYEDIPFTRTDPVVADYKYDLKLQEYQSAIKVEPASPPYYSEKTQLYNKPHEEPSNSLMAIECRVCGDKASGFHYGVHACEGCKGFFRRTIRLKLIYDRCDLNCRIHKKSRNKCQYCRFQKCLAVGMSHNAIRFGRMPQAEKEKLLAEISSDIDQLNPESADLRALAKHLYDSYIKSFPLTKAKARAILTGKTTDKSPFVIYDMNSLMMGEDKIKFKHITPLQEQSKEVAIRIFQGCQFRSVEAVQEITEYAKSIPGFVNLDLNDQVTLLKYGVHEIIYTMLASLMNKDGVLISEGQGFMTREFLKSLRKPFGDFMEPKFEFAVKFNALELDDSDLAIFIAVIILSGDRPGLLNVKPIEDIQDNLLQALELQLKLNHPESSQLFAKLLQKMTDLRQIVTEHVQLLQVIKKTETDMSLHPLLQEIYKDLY

SMILES | outcome
O=C(NC(=O)c1c(F)cccc1F)Nc1cc(Cl)c(OC(F)(F)C(F)C(F)(F)F)cc1Cl (configuration not stated) | inactive
C=CC(Cl)CCl (configuration not stated) | inactive
OCCCCO | inactive
Nc1ncn[nH]1 | inactive
Clc1cccc(Cl)c1Cl | inactive
O=C(NC(=O)c1c(F)cccc1F)Nc1ccc(Cl)cc1 | inactive
C=CCN=C=S | inactive
COCCl | inactive
O=C(O)COc1ccc(Cl)cc1 | inactive
COc1nn(C(=O)NS(=O)(=O)c2ccccc2OC(F)(F)F)c(=O)n1C | inactive

target: Peroxisome proliferator-activated receptor gamma (Homo sapiens) (UniProt P37231); test: OT_PPARg_PPARgSRC1_1440: Odyssey Thera (OT) 24-hour Protein-Complementation Assay for Peroxisome Proliferator-activated Receptor Gamma/ SRC-1 Co-activator (AID 2283388);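 note: nuclear to cytoplasmic ratio of reconstituted Venus YFP fluorescence in fixed imaged cells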
Procedure, shortened: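 Cells carrying the PPARg/SRC-1 fragment-complementation reporter receive compound for 24 hours, are fixed and counterstained with Draq5, then imaged. Increased nuclear relative to cytoplasmic YFP fluorescence above DMSO baseline indicates binding activity.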

SMILES | AC50 | outcome
O=S1(=O)OC(c2cc(Br)c(O)c(Br)c2)(c2cc(Br)c(O)c(Br)c2)c2ccccc21 | 51.9 µM (active) | 
O=[N+]([O-])c1ccc(Cl)c([N+](=O)[O-])c1 |  | inactive
O=C(CCl)Nc1ccccc1 |  | inactive
O=C(NC(=O)c1c(F)cccc1F)Nc1cc(Cl)c(OC(F)(F)C(F)C(F)(F)F)cc1Cl (configuration not stated) |  | inactive
C=CC(Cl)CCl (configuration not stated) |  | inactive
OCCCCO |  | inactive
Nc1ncn[nH]1 |  | inactive
Cc1cc(Cl)ccc1OCCCC(=O)O |  | inactive
N#CS |  | inactive
O=C(O)C1(c2ccc3c(c2)OC[C@H](Cc2ccc(-c4ccccc4)cc2)[C@H]3O)CCCC1 |  | inactive
N#CCCC(Br)(C#N)CBr (configuration not stated) |  | inactive
Clc1cccc(Cl)c1Cl |  | inactive
O=C(NC(=O)c1c(F)cccc1F)Nc1ccc(Cl)cc1 |  | inactive
N#Cc1cccnc1 |  | inactive
CNC(=O)O/N=C/C(C)(C)S(C)(=O)=O |  | inactive
CC(O)(CS(=O)(=O)c1ccc(F)cc1)C(=O)Nc1ccc(C#N)c(C(F)(F)F)c1 (configuration not stated) |  | inactive

SMILES | AC50 | outcome
O=C(O)COc1cc(Cl)c(Cl)cc1Cl |  | inactive
C=CCN=C=S |  | inactive
CCN(CCO)CCO |  | inactive
COCCl |  | inactive
O=C(O)COc1ccc(Cl)cc1 |  | inactive
COc1ccccc1N |  | inactive
CC(C)N(C(=O)CCl)c1ccccc1 |  | inactive
Cc1cc(Cl)ccc1OC(C)C(=O)O (configuration not stated) |  | inactive
O=C(CBr)c1ccc(O)cc1 |  | inactive
Oc1cc(Cl)c(Cl)cc1Cl |  | inactive
O=c1[nH]c(=O)n(Cl)c(=O)n1Cl |  | inactive
Clc1cccc(Cl)c1 |  | inactive
O=CCCl |  | inactive
COc1nn(C(=O)NS(=O)(=O)c2ccccc2OC(F)(F)F)c(=O)n1C |  | inactive
CCC[CH2][Sn]([CH2]CCC)([CH2]CCC)[CH2]CCC |  | inactive
CC1(C)[C@H](C(=O)O[C@H](C#N)c2cccc(Oc3ccccc3)c2)[C@@H]1/C=C(\Cl)C(F)(F)F |  | inactive
